Source: PubChem BioAssay AID1159580 (chemical genetic matrix, 2015)
Screen size: about 5,500 compounds; about 2,000 (36%) were called active. Inconclusive results (about 18%) are left out. Cut-off read from the data, not from the text of the source: active = normalized growth mostly below about 0.91 (no sharp cut-off); inconclusive = no clear call, values can overlap the other calls; inactive = mostly above about 0.92. The list shows a part of the results.

Assay: chemical genetic growth profiling, strain panel (AID 1159580);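 note: tested at 20 µM; growth read once vehicle control cultures reached saturation at 30 °C; 1 = growth at the plate median or of vehicle wells; lower values mean less growth of the strain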
Settings: growth OD

Measured: normalized growth

NC(=NCCC[C@H](N)C(=O)O)NC(CCC(=O)O)C(=O)O (stereo partly drawn)
inactive: S. cerevisiae deletion strains, locus YAL021C, strain ccr4, active compounds read low 1 | S. cerevisiae deletion strains, locus YAL026C, strain drs2, active compounds read low 1 | S. cerevisiae deletion strains, locus YAL030W, strain snc1, active compounds read low 1 | S. cerevisiae deletion strains, locus YBL061C, strain skt5, active compounds read low 1.01 | S. cerevisiae deletion strains, locus YBR009C, strain hhf1, active compounds read low 1 | S. cerevisiae deletion strains, locus YBR021W, strain FUR4, active compounds read low 1.02 | S. cerevisiae deletion strains, locus YBR023C, strain chs3, active compounds read low 1.01 | S. cerevisiae deletion strains, locus YBR171W, strain sec66, active compounds read low 1.02 | S. cerevisiae deletion strains, locus YBR229C, strain ROT2, active compounds read low 1.01 | S. cerevisiae deletion strains, locus YBR231C, strain swc5, active compounds read low 1.01 | S. cerevisiae deletion strains, locus YBR279W, strain paf1, active compounds read low 0.998 | S. cerevisiae deletion strains, locus YCL011C, strain gbp2, active compounds read low 1.01 | S. cerevisiae deletion strains, locus YCL016C, strain dcc1, active compounds read low 1.01 | S. cerevisiae deletion strains, locus YCL029C, strain bik1, active compounds read low 1.03 | S. cerevisiae deletion strains, locus YCL061C, strain MRC1, active compounds read low 0.998 | S. cerevisiae deletion strains, locus YCL069W, strain vba3, active compounds read low 1.01 | S. cerevisiae deletion strains, locus YCR088W, strain abp1, active compounds read low 1.01 | S. cerevisiae deletion strains, locus YDL005C, strain med2, active compounds read low 1.01 | S. cerevisiae deletion strains, locus YDL035C, strain GPR1, active compounds read low 1.02 | S. cerevisiae deletion strains, locus YDL040C, strain nat1, active compounds read low 1.01 | S. cerevisiae deletion strains, locus YDL074C, strain BRE1, active compounds read low 1.05 | S. cerevisiae deletion strains, locus YDL101C, strain DUN1, active compounds read low 1.01 | S. cerevisiae deletion strains, locus YDL185W, strain tfp1, active compounds read low 1.01 | S. cerevisiae deletion strains, locus YDL192W, strain arf1, active compounds read low 1.02 | S. cerevisiae deletion strains, locus YDR001C, strain nth1, active compounds read low 1.01 | S. cerevisiae deletion strains, locus YDR069C, strain doa4, active compounds read low 1.01 | S. cerevisiae deletion strains, locus YDR101C, strain arx1, active compounds read low 1.04 | S. cerevisiae deletion strains, locus YDR137W, strain rgp1, active compounds read low 0.992 | S. cerevisiae deletion strains, locus YDR159W, strain sac3, active compounds read low 1.01 | S. cerevisiae deletion strains, locus YDR162C, strain NBP2, active compounds read low 0.977 | S. cerevisiae deletion strains, locus YDR195W, strain ref2 0.974 | S. cerevisiae deletion strains, locus YDR297W, strain sur2, active compounds read low 1.01 | S. cerevisiae deletion strains, locus YDR318W, strain mcm21, active compounds read low 1 | S. cerevisiae deletion strains, locus YDR334W, strain swr1, active compounds read low 1.01 | S. cerevisiae deletion strains, locus YDR335W, strain msn5, active compounds read low 0.995 | S. cerevisiae deletion strains, locus YDR388W, active compounds read low 1.02 | S. cerevisiae deletion strains, locus YDR392W, strain spt3, active compounds read low 1.02 | S. cerevisiae deletion strains, locus YDR502C, strain sam2, active compounds read low 1.01 | S. cerevisiae deletion strains, locus YEL003W, strain gim4, active compounds read low 1 | S. cerevisiae deletion strains, locus YEL037C, strain rad23, active compounds read low 1 | S. cerevisiae deletion strains, locus YEL061C, strain CIN8 (second series), active compounds read low 1 | S. cerevisiae deletion strains, locus YEL061C, strain CIN8, active compounds read low 1.01 | S. cerevisiae deletion strains, locus YER015W, strain faa2, active compounds read low 1.01 | S. cerevisiae deletion strains, locus YER016W, strain bim1, active compounds read low 1 | S. cerevisiae deletion strains, locus YER110C, active compounds read low 1.01 | S. cerevisiae deletion strains, locus YER111C, strain swi4, active compounds read low 0.996 | S. cerevisiae deletion strains, locus YER155C, strain BEM2 (second series), active compounds read low 1.02 | S. cerevisiae deletion strains, locus YER155C, strain BEM2, active compounds read low 1.01 | S. cerevisiae deletion strains, locus YER167W, strain BCK2, active compounds read low 1.02 | S. cerevisiae deletion strains, locus YFR010W, strain ubp6, active compounds read low 1.01 | S. cerevisiae deletion strains, locus YGL078C, strain dbp3, active compounds read low 1.02 | S. cerevisiae deletion strains, locus YGL086W, strain mad1, active compounds read low 1.04 | S. cerevisiae deletion strains, locus YGL167C, strain pmr1, active compounds read low 1.01 | S. cerevisiae deletion strains, locus YGL173C, strain kem1, active compounds read low 1.01 | S. cerevisiae deletion strains, locus YGL227W, strain vid30, active compounds read low 1.01 | S. cerevisiae deletion strains, locus YGL240W, strain doc1, active compounds read low 1.02 | S. cerevisiae deletion strains, locus YGL248W, strain PDE1, active compounds read low 0.999 | S. cerevisiae deletion strains, locus YGL253W, strain hxk2, active compounds read low 1.01 | S. cerevisiae deletion strains, locus YGR078C, strain PAC10, active compounds read low 1.01 | S. cerevisiae deletion strains, locus YGR135W, strain pre9, active compounds read low 1.04 | S. cerevisiae deletion strains, locus YGR252W, strain gcn5, active compounds read low 0.991 | S. cerevisiae deletion strains, locus YHR013C, strain ard1, active compounds read low 1.03 | S. cerevisiae deletion strains, locus YHR027C, strain rpn1, active compounds read low 1.02 | S. cerevisiae deletion strains, locus YHR030C, strain SLT2, active compounds read low 1.01 | S. cerevisiae deletion strains, locus YHR079C, strain IRE1 (second series), active compounds read low 1 | S. cerevisiae deletion strains, locus YHR094C, strain hxt1, active compounds read low 1.01 | S. cerevisiae deletion strains, locus YHR129C, strain ARP1, active compounds read low 1.01 | S. cerevisiae deletion strains, locus YHR142W, strain chs7, active compounds read low 1.02 | S. cerevisiae deletion strains, locus YHR200W, strain rpn10, active compounds read low 1 | S. cerevisiae deletion strains, locus YIL066C, strain RNR3, active compounds read low 1.01 | S. cerevisiae deletion strains, locus YIL073C, strain SPO22, active compounds read low 1.06 | S. cerevisiae deletion strains, locus YIL125W, strain kgd1, active compounds read low 1.02 | S. cerevisiae deletion strains, locus YIR030C, strain dcg1, active compounds read low 1.01 | S. cerevisiae deletion strains, locus YJL092W, strain hpr5, active compounds read low 1.01 | S. cerevisiae deletion strains, locus YJL095W, strain BCK1 (second series), active compounds read low 1.01 | S. cerevisiae deletion strains, locus YJL095W, strain BCK1, active compounds read low 1.01 | S. cerevisiae deletion strains, locus YJL115W, strain asf1, active compounds read low 1 | S. cerevisiae deletion strains, locus YJL129C, strain trk1, active compounds read low 1.01 | S. cerevisiae deletion strains, locus YJL134W, strain LCB3, active compounds read low 1.01 | S. cerevisiae deletion strains, locus YJL154C, strain vps35, active compounds read low 1.01 | S. cerevisiae deletion strains, locus YJL164C, strain tpk1, active compounds read low 1.01 | S. cerevisiae deletion strains, locus YJL166W, strain qcr8, active compounds read low 1.01 | S. cerevisiae deletion strains, locus YJL168C, strain set2, active compounds read low 1.04 | S. cerevisiae deletion strains, locus YJL187C, strain SWE1 (second series), active compounds read low 1 | S. cerevisiae deletion strains, locus YJL187C, strain SWE1, active compounds read low 1 | S. cerevisiae deletion strains, locus YJR043C, strain POL32, active compounds read low 1 | S. cerevisiae deletion strains, locus YKL009W, strain mrt4, active compounds read low 1.03 | S. cerevisiae deletion strains, locus YKL068W, active compounds read low 1 | S. cerevisiae deletion strains, locus YKL085W, strain MDH1 (second series), active compounds read low 1.01 | S. cerevisiae deletion strains, locus YKL085W, strain MDH1, active compounds read low 1.01 | S. cerevisiae deletion strains, locus YKL160W, strain elf1, active compounds read low 1.02 | S. cerevisiae deletion strains, locus YKL190W, strain CNB1, active compounds read low 1.01 | S. cerevisiae deletion strains, locus YKR001C, strain vps1, active compounds read low 1.06 | S. cerevisiae deletion strains, locus YKR026C, strain gcn3, active compounds read low 1.01 | S. cerevisiae deletion strains, locus YKR091W, strain srl3, active compounds read low 1.01 | S. cerevisiae deletion strains, locus YLL001W, strain dnm1, active compounds read low 1.01 | S. cerevisiae deletion strains, locus YLL026W, active compounds read low 1.01 | S. cerevisiae deletion strains, locus YLL041C, strain sdh2, active compounds read low 1.01 | S. cerevisiae deletion strains, locus YLR027C, strain aat2, active compounds read low 0.998 | S. cerevisiae deletion strains, locus YLR039C, strain RIC1, active compounds read low 1 | S. cerevisiae deletion strains, locus YLR058C, strain SHM2, active compounds read low 1.01 | S. cerevisiae deletion strains, locus YLR102C, strain apc9, active compounds read low 1.02 | S. cerevisiae deletion strains, locus YLR221C, strain rsa3, active compounds read low 1.02 | S. cerevisiae deletion strains, locus YLR258W, strain gsy2, active compounds read low 1.01 | S. cerevisiae deletion strains, locus YLR262C, strain YPT6 (second series), active compounds read low 0.996 | S. cerevisiae deletion strains, locus YLR262C, strain YPT6, active compounds read low 1.02 | S. cerevisiae deletion strains, locus YLR268W, strain sec22, active compounds read low 1.04 | S. cerevisiae deletion strains, locus YLR320W, strain mms22, active compounds read low 1.02 | S. cerevisiae deletion strains, locus YLR330W, strain CHS5, active compounds read low 1.01 | S. cerevisiae deletion strains, locus YLR342W, strain FKS1 (second series), active compounds read low 1.06 | S. cerevisiae deletion strains, locus YLR342W, strain FKS1, active compounds read low 1.01 | S. cerevisiae deletion strains, locus YLR357W, strain rsc2, active compounds read low 1.03 | S. cerevisiae deletion strains, locus YLR370C, strain arc18, active compounds read low 1.01 | S. cerevisiae deletion strains, locus YLR371W, strain rom2, active compounds read low 1.02 | S. cerevisiae deletion strains, locus YLR384C, strain iki3, active compounds read low 0.996 | S. cerevisiae deletion strains, locus YLR418C, strain cdc73, active compounds read low 1.01 | S. cerevisiae deletion strains, locus YML016C, strain PPZ1, active compounds read low 1 | S. cerevisiae deletion strains, locus YML032C, strain rad52, active compounds read low 1.02 | S. cerevisiae deletion strains, locus YML120C, strain ndi1, active compounds read low 1 | S. cerevisiae deletion strains, locus YML124C, strain tub3, active compounds read low 1.01 | S. cerevisiae deletion strains, locus YMR058W, strain fet3, active compounds read low 1.01 | S. cerevisiae deletion strains, locus YMR078C, strain ctf18, active compounds read low 1.01 | S. cerevisiae deletion strains, locus YMR125W, strain sto1, active compounds read low 0.999 | S. cerevisiae deletion strains, locus YMR129W, active compounds read low 0.997 | S. cerevisiae deletion strains, locus YMR205C, strain PFK2, active compounds read low 1.02 | S. cerevisiae deletion strains, locus YMR223W, strain ubp8, active compounds read low 0.985 | S. cerevisiae deletion strains, locus YMR231W, strain pep5, active compounds read low 0.989 | S. cerevisiae deletion strains, locus YMR307W, strain GAS1, active compounds read low 1 | S. cerevisiae deletion strains, locus YNL067W, strain RPL9B, active compounds read low 0.995 | S. cerevisiae deletion strains, locus YNL071W, strain lat1, active compounds read low 1.01 | S. cerevisiae deletion strains, locus YNL153C, strain GIM3, active compounds read low 0.989 | S. cerevisiae deletion strains, locus YNL209W, strain ssb2, active compounds read low 1 | S. cerevisiae deletion strains, locus YNL233W, strain BNI4, active compounds read low 1.03 | S. cerevisiae deletion strains, locus YNL248C, strain rpa49, active compounds read low 1.01 | S. cerevisiae deletion strains, locus YNL250W, strain rad50, active compounds read low 1.02 | S. cerevisiae deletion strains, locus YNL271C, strain bni1, active compounds read low 0.999 | S. cerevisiae deletion strains, locus YNL298W, strain CLA4, active compounds read low 1.01 | S. cerevisiae deletion strains, locus YNL307C, strain MCK1, active compounds read low 1.03 | S. cerevisiae deletion strains, locus YNL322C, strain KRE1 (second series), active compounds read low 1.01 | S. cerevisiae deletion strains, locus YNL322C, strain KRE1, active compounds read low 1.01 | S. cerevisiae deletion strains, locus YNR049C, strain mso1, active compounds read low 1.02 | S. cerevisiae deletion strains, locus YNR052C, strain pop2, active compounds read low 1.01 | S. cerevisiae deletion strains, locus YOL012C, strain htz1 1.47 | S. cerevisiae deletion strains, locus YOL147C, strain pex11, active compounds read low 1.02 | S. cerevisiae deletion strains, locus YOR001W, strain rrp6, active compounds read low 1.02 | S. cerevisiae deletion strains, locus YOR061W, strain CKA2, active compounds read low 1.01 | S. cerevisiae deletion strains, locus YOR069W, strain VPS5, active compounds read low 1.01 | S. cerevisiae deletion strains, locus YOR070C, strain gyp1, active compounds read low 1 | S. cerevisiae deletion strains, locus YOR080W, strain dia2, active compounds read low 0.999 | S. cerevisiae deletion strains, locus YOR083W, strain WHI5, active compounds read low 1 | S. cerevisiae deletion strains, locus YOR106W, strain vam3, active compounds read low 1.02 | S. cerevisiae deletion strains, locus YOR136W, strain idh2, active compounds read low 1.05 | S. cerevisiae deletion strains, locus YOR144C, strain elg1, active compounds read low 1.02 | S. cerevisiae deletion strains, locus YOR184W, strain ser1, active compounds read low 1.01 | S. cerevisiae deletion strains, locus YOR265W, strain rbl2, active compounds read low 1 | S. cerevisiae deletion strains, locus YOR270C, strain vph1, active compounds read low 1.02 | S. cerevisiae deletion strains, locus YOR290C, strain snf2, active compounds read low 1.02 | S. cerevisiae deletion strains, locus YOR316C, strain cot1, active compounds read low 1.02 | S. cerevisiae deletion strains, locus YPL051W, strain arl3, active compounds read low 0.995 | S. cerevisiae deletion strains, locus YPL078C, strain atp4, active compounds read low 1 | S. cerevisiae deletion strains, locus YPL106C, strain sse1, active compounds read low 1.02 | S. cerevisiae deletion strains, locus YPL240C, strain hsp82, active compounds read low 1 | S. cerevisiae deletion strains, locus YPR119W, strain clb2, active compounds read low 1.01 | S. cerevisiae deletion strains, locus YPR141C, strain kar3, active compounds read low 1.01 | S. cerevisiae deletion strains, locus YPR163C, strain tif3, active compounds read low 1.02 | S. cerevisiae deletion strains, locus YPR167C, strain met16, active compounds read low 1.02 | S. cerevisiae deletion strains, strain wtn01, active compounds read low 1.05 | S. cerevisiae strains, strain wild type, active compounds read low 1.01
